108 sequences from PubChem BioAssay AID1347426 (Functional Genomics Laboratory (NCATS/FGL), 2020) can be followed below.

In all, about 31,000 sequences went through this assay and about 1,400 (4.5%) were called active.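 The calls were made as follows: active = median seed-adjusted z-score above 1 or below -1; inactive = the rest.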 The entries come from a sample that favours actives as a whole.

A short description of the test: Novel Modifiers of Survival Motor Neuron (SMN) Protein: Gene Identification via Genome-wide siRNA Screen.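 Also: luminescence tracks full-length SMN protein made from the SMN2 reporter.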 As to conditions: HEK293T SMN2-luciferase reporter, siRNA knockdown, 72 h; actives lie on both sides. In outline: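 Each of three siRNAs per gene is reverse-transfected (1 pmol) into reporter HEK293T cells whose luciferase output tracks SMN protein level. After 72 h culture, ONE-Glo luminescence is control-normalized, log10-transformed and MAD-standardized; Common Seed Analysis deprioritizes seed-driven hits.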
Background: A reporter such as luciferase makes a cellular process visible.
Consider GCACUCUGAAGAUCGAAUATT against HNRNPL, for which the median seed-adjusted z-score was 1.04 (active).
In the case of GCAGCUCUGAGAACGGCAATT against ARHGEF1 it was -0.0658 (inactive); in that of CCAUUGAAGUGGUUAAGAATT against CCNE2, 0.801 (inactive); in that of GGAUCUGCACAGUCUUCUATT against PSKH2, 0.0439 (inactive).
In the case of GUGUCUCAGGGAUAGGUAATT against MICAL2 it was -0.0224 (inactive); in that of GCGACUCCUAGAGAACAAATT against LSG1, 1.31 (active).
Turning to GGCACGUUCUGAUCCAGAUTT against ACADM, the median seed-adjusted z-score was 0.127 (inactive).
For CCAUAACAUUCACAAGUGUTT against TRPS1, the median seed-adjusted z-score is -0.125 (inactive).
In the case of GCCUAUUCAUCGGAAGGUATT against SENP2 it was 0 (inactive).
In the case of GUCGAGUUGUAUCGCAUUATT against COX4I1 it was -0.39 (inactive); in that of GCUUCGAGGAGGGCAAGAATT against PRSS27, 1.03 (active); in that of GGUUGCUAUCAAUACCCUUTT against SLC22A18, -0.654 (inactive).
Take AAAUCAAGAUUCUUACUGATT against TPM3: the median seed-adjusted z-score was 0.111 (inactive).
As to GUACUUCAGUGGAGUGAAATT against CDKL1, the median seed-adjusted z-score was -0.28 (inactive).
In the case of GGAGCUUUGUCAAGAAGAUTT against FKBPL it was -1.11 (active).
In the case of GAGAGAUAUUGAUCGACUUTT against ARG2 it was -0.796 (inactive); in that of AGGAGCUUGUUGAUCCCUATT against SLC7A8, -0.134 (inactive).
The value for CUAGGAGUCAAAGAAAAUATT against RNPS1 was 0 (inactive); that for CAGCGGAUGUGUUCAGUCUTT against PKMYT1 was 0.65 (inactive).
Consider CUACUGUUCUUGACCACAATT against DHX15, for which the median seed-adjusted z-score was 1.36 (active).
In the case of AGACCAUCCCUAACGGAUATT against PRELP it was -0.0579 (inactive); in that of CCUCUAGAAGGAUCUAAUATT against MMP19, 0.43 (inactive); in that of CAGUUGAUUUAAGAGGUAATT against PRPF4B, -2.29 (active).
The value for CGCUCACACUGGGUUCCAATT against SLC34A1 was 0.139 (inactive).
Regarding CAAGAAGCAUUAUUACGAUTT against PPIL2, the median seed-adjusted z-score is -0.467 (inactive).
As for AGCCUUUAAUCAUUUCUCATT against ZNF85, the median seed-adjusted z-score is -1.01 (active).
In the case of GGCCGCUGCUUGUUUGUCATT against SLC13A3 it was 0.0434 (inactive).
With CUCCGUAUCAUAGAUGUAATT against PCDHB3, the median seed-adjusted z-score was 0.304 (inactive).
In the case of GGGAAGUCUUUUAAUCGUATT against ZNF780B it was -0.332 (inactive).
As to CGUGGACCACUAUCCCAUUTT against RNF123, the median seed-adjusted z-score is 0 (inactive).
In the case of GAAUAGAGAUCAAAUUCCATT against CD163 it was 0.021 (inactive).
As for GAAACGCAAGGGUACAGAATT against RUVBL2, the median seed-adjusted z-score is -0.0764 (inactive).
Consider GGUUAACCCAGAACGUAAATT against TCP1, for which the median seed-adjusted z-score is -1.02 (active).
In the case of GGAUAUCUUCUAUGAUCUATT against SMAD7, the median seed-adjusted z-score was -0.25 (inactive).
Regarding GAUCGUCUGCUGAAUACAATT against NASP, the median seed-adjusted z-score was 0.133 (inactive).
Consider CAUGCUCGUGGGUAACAAATT against RAB25, for which the median seed-adjusted z-score is -0.04 (inactive).
Regarding CAUCUGACCCUAACUGAAATT against ZMYND10, the median seed-adjusted z-score was 0.255 (inactive).
In the case of GGCUAGUACUGACAGAUGATT against CREB3, the median seed-adjusted z-score is 0.0509 (inactive).
On to GAUCGUUGCAAAGUUCUUATT against CPSF6, for which the median seed-adjusted z-score is -2.38 (active).
Regarding GCUUUUCCAUUAUAAGGCATT against FOXE1, the median seed-adjusted z-score is -0.316 (inactive).
CGACAAGUUGAAGACCAUATT against CRMP1: the median seed-adjusted z-score is -0.354 (inactive).
The value for GUAUCAAUCUAGAGCACAATT against MYOZ2 was 0.315 (inactive).
Take GCAGCAACAUUAUUGUCUUTT against CLDN17: the median seed-adjusted z-score is 0 (inactive).
The value for GAAACUUUCAUUACGUAUATT against SNX7 was 0.146 (inactive); that for CAGAUUUGGUAAAAGAGUATT against VPS26A was -1.55 (active).
On to GAAAUCUUCUUGAGUGUAATT against GPR141, for which the median seed-adjusted z-score was -0.777 (inactive).
In the case of GGACAAGACGCAAGAAGAATT against TEF it was 0 (inactive); in that of AGACAAGUAUGUGAGGAAUTT against BTN2A2, -0.0599 (inactive); in that of GCCUCCACGGAAGAUGUAATT against ZNF746, 0.1 (inactive).
With CUAUAGGAAUGUUGAAUAATT against WDR33, the median seed-adjusted z-score was 3.27 (active).
As to GCAUGACUAUGUCAAGAAATT against MCM3, the median seed-adjusted z-score is 0.339 (inactive).
On to GAAUGUGACAAUACAUUUATT against ZNF431, for which the median seed-adjusted z-score was 0.00537 (inactive).
In the case of GCAGAUCACAUGAAGAGAATT against DHX38 it was -0.723 (inactive).
The value for GCAUUUCACCAUUCAAACATT against PCSK9 was 0.146 (inactive); that for CAGAUUACGUGGAACAGGATT against EFTUD2 was -1.25 (active); that for GGGAUAUGAUAGAUCCUUATT against CPO was 0.0875 (inactive).
In the case of GCUCAUCUGGAUAACCUGATT against ZNF513 it was -0.0616 (inactive); in that of GAACCACAAGGAGAAGUUUTT against PSMC3, -0.701 (inactive); in that of GAUGCUACUUUAGAAUUAATT against GNPDA2, -0.422 (inactive).
GGAUAGUGAUGAUGUCUAUTT against GPR98: the median seed-adjusted z-score is -0.509 (inactive).
In the case of ACCUGGUGGUGUCAACUCATT against PTOV1 it was 0.115 (inactive); in that of GGAUGCACUUUGUCCGAAATT against SPATA5, -1.04 (active); in that of CGGCGGAGUUUAUAGAUAATT against BCKDHA, -0.299 (inactive).
With GCAUGGAAGUGUACGAGUATT against THBS3, the median seed-adjusted z-score was 0.429 (inactive).
In the case of GGGUUGGUGUGAUUGGAGUTT against LOC647743 it was -0.203 (inactive); in that of GAGUUCCUCUUGGAUCUAATT against CASQ2, 0.4 (inactive); in that of CAAAAAUGAUUGCGAAUGATT against APOL4, -0.54 (inactive).
In the case of CCACAUAGGUCAGAAACGATT against CLDN17 it was 0 (inactive); in that of CCAGAUAAAUCUAUAGCAATT against RCOR1, -1.13 (active); in that of CUAAGAGACUAAAUGCAAATT against SUCLG2, -0.619 (inactive).
The value for GAUUGAAACUGACAAGACATT against DLST was 1.16 (active).
Take GUAGCAGGGCUGAACCCAUTT against ZMAT5: the median seed-adjusted z-score is 0.292 (inactive).
In the case of CCAACAGGAGAGUACGUGATT against STRADA it was 0.415 (inactive).
In the case of GAUCAUCUCUGAAACAGCATT against GYG1 it was 0.119 (inactive); in that of GGAUUAUGAAGAAUGGAAATT against ORC6L, 0 (inactive).
As for GGAGCUUCAGGUUGUCCGATT against RPUSD3, the median seed-adjusted z-score is 0.303 (inactive).
The value for AGCAAAGUGUUCUACCUGATT against YWHAG was 1.98 (active).
As for CCACGAGAUUUCACAAACATT against PRKD3, the median seed-adjusted z-score was -0.906 (inactive).
The value for AGAGCUAUGCUUUAGGUCUTT against S100A2 was -0.0951 (inactive); that for GAUCAAAUAUGACUUCCUATT against GPR103 was 0 (inactive); that for GCAUCAGCUCACAACAAAATT against SF3B4 was -2.56 (active).
For the sequence GGACUCUACUGCUAAAGUATT against TBC1D8B, the median seed-adjusted z-score was -0.985 (inactive).
The value for CCAUUAACCACAUACCAGATT against TLR7 was 0.189 (inactive).
In the case of GCAGAACAACGAGCACAGATT against CTSW it was -0.342 (inactive); in that of GAAUUCGACCAGUAUUUGATT against SOX7, -0.387 (inactive); in that of GACUGACGAUGACACGGAATT against KPNA6, -1.54 (active).
As to GAAUGCAAGAUUUUCGAUUTT against USH2A, the median seed-adjusted z-score was 0.0673 (inactive).
The value for CAGUAGCAGUGGAAUGGGATT against RBMX was 0.0941 (inactive); that for GUAUGGUCGGUUUACAAUATT against YES1 was -0.508 (inactive); that for GGCUUUUUAGAUUUCGAAATT against TIGD7 was -0.116 (inactive).
With CCCUGUCUGUGAAGCAUGATT against TXNDC2, the median seed-adjusted z-score is -1.29 (active).
In the case of GAAAAUGACGGUUAUAAGATT against PMM2 it was 0.448 (inactive).
In the case of GACCAUACCCAGUACCGAUTT against MYH15 it was -0.939 (inactive); in that of GGAUAUGCCUUAGAUUACATT against PRTFDC1, 0.493 (inactive); in that of CAGAAGUCGUAGUCAUGAATT against RBM39, -1.82 (active).
On to CUCUGGGAGUCACGACUUUTT against GPR37L1, for which the median seed-adjusted z-score is -0.0348 (inactive).
In the case of AGAGGGCACUGGACCUGAATT against UQCRB it was 0.348 (inactive).
In the case of GGAAUUUCGGCACUCAGAATT against CHIT1 it was -0.578 (inactive); in that of AGAAGAUCCGAAAGAAAUATT against GABARAP, 0.418 (inactive).
The value for GGGACGAGAUGGUAAAGAATT against ATP2B2 was 1.37 (active); that for CAAUGGACAGAAUACACUUTT against ZNF614 was 0.0971 (inactive); that for CCUACUAUGAUGUUAGUAATT against SCGN was -0.0164 (inactive).
Regarding GUCUGUAACUGAGCAAGGATT against YWHAZ, the median seed-adjusted z-score was 0.721 (inactive).
In the case of GAUUCGUUCUUCUACAACUTT against PSMD2 it was -1.44 (active); in that of GGCCCAAGAUCUUCCCUAATT against GPR179, -0.513 (inactive); in that of GCAUGACCGCUUAUCCCAATT against SLC6A5, -0.204 (inactive).
The value for GGAUGUAAGUUGUCCAAUATT against SUZ12 was -1.65 (active); that for GUUCCAUCCUGAUUCAAAUTT against PIGM was 1.36 (active).
